SMILES strings stand for the structures. Compounds without any hit were thinned out: in the full panel of roughly 83,000, 20% have a hit.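 In brief: 96-well plates, 48 h treatment, single concentration, percent growth endpoint.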 Values without a mark were called inactive. Calls of active or inactive are those of the source. The calls were made as follows: active = growth percent below 10; inactive = the rest.

Among the test systems are NCI-H23 lung; NCI-H226 lung; NCI-H322M lung; HOP-62 NSCLC; NCI-H460 lung; HOP-92 NSCLC; NCI-H522 lung; A549/ATCC NSCLC; 786-0 renal; COLO 205 colon; DU-145 prostate; K-562 leukemia; MALME-3M melanoma; MDA-MB-231 breast; RXF 393 renal; SF-268 CNS; SF-295 CNS; SF-539 CNS; UACC-257 melanoma; M14 melanoma.
Common to all, as to experiment: NCI-60 one-dose screen, 48 h (100 = growth as untreated, 0 = no growth, -100 = all killed)
Common to all, as to conditions: 10 µM unless noted

On to `COc1ccc2c(Nc3ccc(NS(C)(=O)=O)cc3)c3ccccc3nc2c1`, for which the growth was -18.6% (active) in the assay on NCI-H23 lung; -27.1% (active) with NCI-H226 lung; 9.34% (active) in the assay on NCI-H322M lung; -0.998% (active) with HOP-62 NSCLC; -21.8% (active) with NCI-H460 lung; -16.6% (active) in the assay with HOP-92 NSCLC. Further, the growth with NCI-H522 lung is -58.6% (active); in the assay on A549/ATCC NSCLC it was -71.2% (active); in the assay on 786-0 renal, 18.4%; in the assay with COLO 205 colon, -74.1% (active); in the assay with DU-145 prostate, 8.86% (active); in the assay on K-562 leukemia it was 6.83% (active). Further, the growth with MALME-3M melanoma was -50.7% (active); in the assay with MDA-MB-231 breast, 3.5% (active); in the assay on RXF 393 renal it was -73.9% (active); with SF-268 CNS it was -2.84% (active); with SF-295 CNS, -27.9% (active); with SF-539 CNS, -0.512% (active). The growth in the assay on UACC-257 melanoma is -78% (active); in the assay on M14 melanoma, -53.6% (active).
In the case of `CN(C)CCCn1c2c(c3ccc(-c4ccn[nH]4)cc3c1=O)C(=O)c1ccccc1-2`, the growth was 21.6% with NCI-H23 lung; 6.87% (active) with NCI-H226 lung; 81.9% with NCI-H322M lung; 5.59% (active) in the assay with HOP-62 NSCLC; 1.55% (active) with NCI-H460 lung; 34.1% in the assay with HOP-92 NSCLC. For the same compound, the growth with NCI-H522 lung was 25.9%; in the assay with A549/ATCC NSCLC, 0.619% (active); in the assay on 786-0 renal, 2.46% (active); with COLO 205 colon, 43%; in the assay with DU-145 prostate, 4.84% (active); in the assay with K-562 leukemia it was 24.5%. In addition, the growth was 39.7% in the assay on MALME-3M melanoma; 71.1% in the assay with MDA-MB-231 breast; 68.3% in the assay on RXF 393 renal; 44.6% in the assay with SF-268 CNS; 1.34% (active) with SF-295 CNS; 46.4% with SF-539 CNS. Further, the growth is 70.3% in the assay on UACC-257 melanoma and 48% with M14 melanoma.
For `COc1cc(C(=O)c2cnc(-c3ccc4cc[nH]c4c3)[nH]2)cc(OC)c1OC`, the growth with NCI-H23 lung was 22.9%; in the assay with NCI-H226 lung, 26.2%; in the assay with NCI-H322M lung it was 36.3%; in the assay on HOP-62 NSCLC, 12.7%; in the assay on NCI-H460 lung it was -9.07% (active); in the assay with HOP-92 NSCLC it was -2.58% (active). Also, the growth in the assay with NCI-H522 lung was -17.4% (active); in the assay on A549/ATCC NSCLC it was 8.91% (active); with 786-0 renal, -8.83% (active); in the assay with COLO 205 colon it was -55.3% (active); in the assay with DU-145 prostate it was -1.47% (active); with K-562 leukemia, 8.98% (active). In addition, the growth was 48.9% in the assay with MALME-3M melanoma; -48% (active) in the assay with MDA-MB-231 breast; 34.4% in the assay on RXF 393 renal; 10% with SF-268 CNS; 5.4% (active) in the assay with SF-295 CNS; -5.7% (active) in the assay with SF-539 CNS. Also, the growth is 62.3% in the assay on UACC-257 melanoma and 4.97% (active) in the assay on M14 melanoma.
With `O=S(=O)(NCCCNc1nccc(-c2c(-c3cccc(O)c3)nc3occn23)n1)c1ccc(F)cc1`, the growth is 88.6% with NCI-H23 lung; 110% with NCI-H226 lung; 103% in the assay on NCI-H322M lung; 117% with HOP-62 NSCLC; 80.9% with NCI-H460 lung; 116% with HOP-92 NSCLC. For the same compound, the growth was 77.7% in the assay on NCI-H522 lung; 88.8% with A549/ATCC NSCLC; 92.1% in the assay on 786-0 renal; 35.5% with COLO 205 colon; 85.8% with DU-145 prostate; 68.7% in the assay on K-562 leukemia. Also, the growth is 17.9% in the assay with MALME-3M melanoma; 62.7% with MDA-MB-231 breast; 68% in the assay with RXF 393 renal; 84.5% in the assay on SF-268 CNS; 101% in the assay on SF-295 CNS; 101% with SF-539 CNS. Further, the figures for the growth in the assay with UACC-257 melanoma and in the assay on M14 melanoma were 19.7% and 27.5%, respectively.
Consider `CC(=O)[C@@H]1CC[C@]2(C(N)=O)CC[C@]3(C)[C@H](CC[C@@H]4[C@@]5(C)CCC(=O)C(C)(C)[C@@H]5CC[C@]43C)[C@@H]12`, for which the growth is 95.1% with NCI-H23 lung; 102% in the assay on NCI-H226 lung; 99.3% with NCI-H322M lung; 92% in the assay with HOP-62 NSCLC; 101% with NCI-H460 lung; 103% with HOP-92 NSCLC. The growth is 87.2% in the assay on NCI-H522 lung; 96.3% with A549/ATCC NSCLC; 89.6% with 786-0 renal; 102% in the assay on COLO 205 colon; 105% in the assay on DU-145 prostate; 88.4% in the assay on K-562 leukemia. Moreover, the growth was 112% in the assay with MALME-3M melanoma; 95.8% in the assay on MDA-MB-231 breast; 109% in the assay with RXF 393 renal; 95.4% in the assay on SF-268 CNS; 93.8% with SF-295 CNS; 99.5% in the assay with SF-539 CNS. The growth in the assay with UACC-257 melanoma is 93.6%; in the assay with M14 melanoma, 93.4%.
In the case of `CCn1ccnc1C(=O)/C=C/c1ccc(CC(=O)Nc2ccc(F)cc2)cc1`, the growth with NCI-H23 lung is 29.2%; with NCI-H226 lung, 87.4%; with NCI-H322M lung it was 35.4%; in the assay with HOP-62 NSCLC it was 8.48% (active); with NCI-H460 lung, 5.47% (active); in the assay on HOP-92 NSCLC it was 62.8%. The growth was 18.2% in the assay on NCI-H522 lung; 32.9% in the assay on A549/ATCC NSCLC; 24.6% with 786-0 renal; 33.4% in the assay on COLO 205 colon; -24.8% (active) in the assay with DU-145 prostate; 7.76% (active) in the assay with K-562 leukemia. Moreover, the growth in the assay with MALME-3M melanoma was 92.4%; in the assay on MDA-MB-231 breast it was 25.9%; in the assay on RXF 393 renal, 26%; in the assay on SF-268 CNS it was 5% (active); with SF-295 CNS it was 22.2%; in the assay on SF-539 CNS it was 1.75% (active). Moreover, the growth in the assay with UACC-257 melanoma is 83.5%; in the assay on M14 melanoma it was 75.5%.
On to `O=C(Nc1nc(-c2ccccc2Cl)cs1)c1cc(-c2ccccc2)nc2ccc(Cl)cc12`, for which the growth was 51.3% in the assay with NCI-H23 lung; 74.3% in the assay on NCI-H226 lung; 93.8% with NCI-H322M lung; 84.6% in the assay with HOP-62 NSCLC; 102% with NCI-H460 lung; 42.8% in the assay with HOP-92 NSCLC. Besides, the growth with NCI-H522 lung was 78.6%; with A549/ATCC NSCLC, 99.7%; in the assay with 786-0 renal it was 89.4%; in the assay on COLO 205 colon it was 87.6%; with DU-145 prostate it was 77.8%; in the assay on K-562 leukemia it was 25.2%. Moreover, the growth with MALME-3M melanoma was 63.9%; in the assay on MDA-MB-231 breast it was 46.8%; in the assay with RXF 393 renal, 87.2%; with SF-268 CNS it was 44.7%; with SF-295 CNS, 81.1%; in the assay with SF-539 CNS, -7.04% (active). The values for the growth with UACC-257 melanoma and in the assay with M14 melanoma were 84.6% and 4.1% (active), respectively.
As to `Cc1ccc(C(=O)Nc2ccccc2C(=O)N/N=C(\c2ccccc2)c2ccccn2)cc1`, the growth is 32.6% with NCI-H23 lung; 30.3% with NCI-H226 lung; 33.4% in the assay with NCI-H322M lung; 14.5% with HOP-62 NSCLC; 5.43% (active) with NCI-H460 lung; 52.7% in the assay with HOP-92 NSCLC. Besides, the growth was 24.1% in the assay on NCI-H522 lung; 17.2% with A549/ATCC NSCLC; -17.1% (active) with 786-0 renal; 14.1% in the assay on COLO 205 colon; 22.7% with DU-145 prostate; 19.9% with K-562 leukemia. In addition, the growth in the assay with MALME-3M melanoma is 37.9%; in the assay with MDA-MB-231 breast it was 34.4%; in the assay on RXF 393 renal it was 40.4%; in the assay on SF-268 CNS, 20.2%; in the assay with SF-295 CNS it was 23%; with SF-539 CNS, 8.97% (active). The growth with UACC-257 melanoma is 8.34% (active); in the assay on M14 melanoma it was -38.9% (active).

Source of the values: PubChem BioAssay (NCI).
